Test results published in PubChem BioAssay (NCI).
The panel holds about 83,000 compounds, 20% with a hit somewhere; the sample as a whole holds those more often.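 Plates (96-well) were seeded with cells, treated with compound at one concentration, and incubated for 48 hours before percent growth was determined.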 A number with no mark means an inactive call. Active and inactive are the calls of the source. How the source made its calls: active means growth percent below 10; inactive means the rest.

Each molecule was assayed on HL-60(TB) leukemia (assay: NCI-60 one-dose screen, 48 h (100 = growth as untreated, 0 = no growth, -100 = all killed)). Conditions: 10 µM unless noted.
Molecule `COCCn1cc(-c2nc(-c3cn(CCOC)c4ncccc34)cs2)c2cc(F)ccc21` has a growth of 97.8%. With `CC1=NN(c2ccccc2)C(=O)C1C(=O)c1ccccc1` (stereo not given) the growth was 68.5%. Molecule `CCc1ccc(-c2nc(SCC(=O)NC3CCCCC3)n[nH]2)cc1` has a growth of 56.3%. `CN(C)c1ccc(N)c2ccccc12` showed a growth of 43.5%. For `COC(=O)c1nc(-c2ccccc2)oc1S(=O)(=O)N(C)CCO`, the growth was -24.6% (active). With `CCCCCCCCCN(CCCCCCCCC)C(C)C(=O)c1ccc2cc(Br)c3ccccc3c2c1` (stereo not given) the growth was 102%. `CCCS(=O)(=O)Nc1ccc(F)c(C(=O)c2c[nH]c3ncc(-c4ccc(Cl)cc4)cc23)c1F` was tested, and the growth was 30.7%. Molecule `CCOC(=O)c1ccc(Nc2ncnc3c2cnn3-c2cccc(F)c2)cc1` has a growth of 109%. With `CCN(CC)c1ccc(C(O)C2=CC(=O)c3ccccc3C2=O)cc1` (stereo not given) the growth was -1.99% (active). With `O=C(CC1Sc2ccccc2NC1=O)NNc1cccc(Cl)c1Cl` (stereo not given) the growth was 9.18% (active). With `Nc1ccc2c(c1)C1(CCC2)NC(=O)NC1=O` (stereo not given) the growth was 93.1%. `OCC1OC(OC2C(O)C(CO)OC2(CO)OC2OC(CO)C(O)C(O)C2O)C(O)C(O)C1O` (stereo not given) gave a growth of 129%. For `O=S(=O)(O)c1ccc2cc(O)ccc2c1`, the growth was 100%. Work on `Cc1c(CC(=O)Nc2ccccc2)nnn1-c1ccccc1` yielded a growth of 99.3%. With `CC/C=C\C[C@H]1C/C=C2/C(=O)C(Cl)=C[C@@H]2C/C=C\CCCC(=O)O1` the growth was -6.91% (active). Work on `Fc1cccc(F)c1C#Cc1ccc2cccnc2c1` yielded a growth of 74.6%. With `O=C1NC(=S)NC(=O)C1=Cc1cn(Cc2ccccn2)c2ccccc12` the growth was 32.5%. Work on `CN1C(=O)N(C)C2(c3ccccc3)OC(=S)NC12c1ccccc1` (stereo not given) yielded a growth of 95.6%. In the case of `COc1cc(C2=Nc3c(N)nc(N)nc3NC(c3cccc(Nc4ccnc5cc(C(F)(F)F)ccc45)c3)C2)cc(OC)c1OC` (stereo not given), the growth is reported as 63.2%. With `O=C(Nc1ccc(Cl)c([N+](=O)[O-])c1)Nc1nc2ccccc2s1` the growth was 91.3%. `CC(=O)NCC1c2c(n(C)c3c(Cl)c(Cl)ccc23)C(=O)NC1(C)C` (stereo not given) was tested, and the growth was 84%. `CCN(CC)CCOc1ccc(Cl)c(C)c1` showed a growth of 113%. `CCOCCNc1ccc(S(=O)(=O)c2ccc(N)cc2)cc1N` showed a growth of 107%. `CN(c1ccccc1)c1ncnc2c1ncn2C` was tested, and the growth was 105%. For `CC(C)C[C@H](C(=O)O)N(C)C(=O)[C@@H]1CCCN1C(=O)[C@H](C)OC(=O)[C@H](CCC(N)=O)NC(=O)[C@@H]1CCC(=O)N1`, the growth was 85.8%. `CCOC(=O)COc1c(C)cc(SSc2cc(C)c(OCC(=O)OCC)c(C)c2)cc1C` showed a growth of 88.5%. `Fc1ccc(-c2nn3c(-c4cc(C(F)(F)F)cc(C(F)(F)F)c4)nnc3s2)cc1` showed a growth of 92.2%. For `COc1ccc(CC(C)=C(c2ccc(OCCN3CCCCCC3)cc2)c2ccc(OCCN3CCCCCC3)cc2)cc1`, the growth was -59.8% (active). `O=C(CCCCNC(=O)c1cc(=O)c(O)co1)Nc1ccccc1` gave a growth of 54.7%. With `COc1cc(Cl)ccc1C` the growth was 107%. With `CCOC(=O)CCCCCCCCC(=O)OCC` the growth was 97.4%. `C=C1c2c(C)nn(-c3ccc(NC(C)=O)cc3)c2N(C)C23CC1C1(C)c4c(C)nn(-c5ccc(NC(C)=O)cc5)c4N(C)C(C)(CC12)C3` (stereo not given) was tested, and the growth was -20.6% (active). For `CCCCn1c(-c2cccc(OC)c2)nc2cc(OC)c(OC)cc2c1=O`, the growth was 78.3%. Molecule `CNC(=O)NCC1OC(n2cnc3c(NC(=O)Nc4ccccc4)ncnc32)C2OC(=O)CC12` (stereo not given) has a growth of 82.7%. Molecule `COC(=O)c1cc([N+](=O)[O-])cc([N+](=O)[O-])c1Cl` has a growth of 55.4%. Work on `COc1cc2ncnc(Nc3ccc(C(=O)/C=C/c4ccc(C(F)(F)F)cc4F)cc3)c2cc1OC` yielded a growth of 85.9%. `CC1=NCC2NC(=O)NC(C)=C12` (stereo not given) showed a growth of 109%. `Cc1cc(N/C=c2\sc3ncnn3c2=O)no1` gave a growth of 111%. For `COc1ccc(CCN2CCCn3c2nc2ccccc2c3=O)cc1`, the growth was -5.2% (active). `Cc1ccc(NC(=O)Cc2ccc(/C=C/C(=O)c3ncc[nH]3)cc2)cc1` was tested, and the growth was 27.5%.
